# Screening results as filed in PubChem BioAssay.
# Most compounds without a hit are left out; they make up all but 3% or so of the library.
# 12-LOX inh: Primary qHTS assay for inhibitors of human arachidonate 12S-lipoxygenase (ALOX12): Round 2 | 580,000 tested, 1.1% active | Polyunsaturated fatty acid lipoxygenase ALOX12 (Homo sapiens), P18054 | purified 12hLO, xylenol orange hydroperoxide absorbance | Potency, µM (titrated, usually from 108 µM), for inactives: at the highest dose activity change, negative = inhibition, most hits filed as inhibitors | AID 1671190, 2021
#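 Purified human 12hLO (150 nM final) in 25 mM Hepes, 0.01% Triton X-100, pH 7.0 was preincubated 15 min at room temperature with compound. Then 40 uM arachidonic acid was added, 30 min. Hydroperoxide was read by Fe-XO absorbance ratio 573/405 nm.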
# GCN5L2 inh: qHTS Assay for Inhibitors of GCN5L2; Histone acetyltransferase KAT2A (Homo sapiens), Q92830; GCN5L2 HAT assay, ThioGlo1 CoA-SH fluorescence; Potency, µM (titrated, usually from 58.9 µM), inactives show top-dose activity change, negative = inhibition, actives largely listed as inhibitors; 390,000 tested, 0.21% active; AID 504327, 2011
#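 ThioGlo1-coupled HAT assay: 20nM GCN5L2, 70uM acetyl-CoA, 75uM H3(1-25) peptide, pH 7.5. Fluorescence read at 340/540nm at start and after 20 min at room temperature.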
# PLK1 PBD inh: qHTS for Inhibitors of PLK1-PDB (polo-like kinase 1 - polo-box domain): Primary Screen. 360,000 tested, 2.8% active. Plk1 PBD binding of FITC phosphopeptide, fluorescence polarization. Serine/threonine-protein kinase PLK1 (Homo sapiens), P53350. Potency, µM, inactives show max response, negative = inhibition, most hits filed as inhibitors; note: series mostly up to about 57 µM; nearly all actives have a fitted effect of over 65% in size
# VDR inhibitor: Inhibitors of the vitamin D receptor (VDR): qHTS | Vitamin D3 receptor (Homo sapiens), P11473 | VDR-SRC2-3 peptide fluorescence polarization, 2 h | Potency, µM, without a hit: max response, negative = inhibition, usual class: inhibitors | 400,000 tested, 0.93% active | AID 504847, 2011
#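 Signal is fluorescence polarization, reporting how far test compounds block the interaction of VDR with the SRC2-3 coregulator peptide after a 2 h room-temperature incubation.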
# TbPYK confirm: qHTS of Trypanosoma Brucei Inhibitors: Confirmatory Assay for Cherry-picked Compounds | shares compounds with PLK1 PBD inh | recombinant TbPYK, Kinase-Glo ATP luminescence | Potency, µM (doses to about 76.9 µM), inactives show at the highest dose activity change, negative = inhibition, most hits filed as inhibitors | 890 tested, 67% active | AID 720569, 2013; note: nearly all actives have a fitted effect of over 70% in size
# TbPYK ADP-Glo: qHTS of Trypanosoma Brucei Inhibitors: Orthogonal Assay for Cherry-picked Compounds. shares compounds with PLK1 PBD inh. recombinant TbPYK, ADP-Glo luminescence, 60 min. Potency, µM (titrated, usually from 76.9 µM), inactives show top-dose activity change, negative = inhibition, usual class: inhibitors. 890 tested, 62% active. AID 720584, 2013; note: nearly all actives have a fitted effect of over 75% in size
# * = called active by the depositor; ? = inconclusive; / = no result shown; [ ] = remark or other dose. Calls come from the whole dose curve; as a rule, active = well fitted curve in the direction sought with a large enough effect; inconclusive = small, poorly fitted or top-dose-only effect, or another doubt; inactive = no such curve, though single readings can be large; an effect the other way counts as inactive or inconclusive. % is set by controls: 0 for no effect and ±100 for the full control effect; potency is the fitted concentration of half-maximal effect.
SMILES,12-LOX inh,GCN5L2 inh,PLK1 PBD inh,VDR inhibitor,TbPYK confirm,TbPYK ADP-Glo
OCC1CN(C2CCC2)CC12CCN(Cc1ccncc1)CC2 (centres undefined),111%,/,/,/,/,/
CC1=NOC2(CCN(CCC(C)C)C2)C1 (centres undefined),60%[176 µM],/,/,/,/,/
O=C1NC(=O)C(=Cc2ccc(SC3CCCCC3)o2)C(=O)N1,22µM*,-24%,0.6µM*,?,28µM*,40µM*
COC(=O)C1=C(C(=O)OC)C2OC1c1cc3ccccc3cc12,-8%,/,3µM*,8.9µM*,10µM*,13µM*
CCN(CC)C(=O)c1ccc2c(c1)C1C=CCC1C(C(=O)O)N2 (centres undefined),?,0%,7.5µM*,?,4µM*,?
O=C1NC(=O)C(=Cc2csc3ccccc23)C(=O)N1,40µM*,-8%,2.1µM*,35µM*,16µM*,32µM*
O=C1NC(=O)C(=Cc2ccc(-c3ccccc3[N+](=O)[O-])o2)C(=O)N1,?,-21%,1.3µM*,40µM*,?,?
CCOC(=O)c1c(/N=C/C2C(=O)NC(=S)NC2=O)sc2c1CCC2,/,0%,23%,?,?,?
CC1OC(OC2C(O)CC(OC3C(O)CC(OC4CCC5(C)C(CC[C@@H]6[C@@H]5CCC5(C)C(C7=CC(=O)OC7)CCC65O)C4)OC3C)OC2C)CC(O)C1O (some centres undefined),4%,/,/,/,/,/
O=C1NC(=O)N(c2cccc(Br)c2)C(=O)/C1=C/c1ccsc1,45µM*,-17%,2.4µM*,?,?,?
O=C1NC(=O)C(=Cc2ccc(OCC(=O)N3CCOCC3)cc2)C(=O)N1,-21%,-6%,27µM*,0%,18µM*,?
Nc1ccc(Sc2ccc(N)cc2)cc1,-15%,/,3%,5%,/,/
CCC(CC)c1cc([C@H]2CN3CC[C@H]2C[C@@H]3CNC(=O)COc2ccccc2)nc(-c2ccncc2)n1,0%,/,/,/,/,/
CCN(CC)c1ccc(/C=C2/C(=O)NC(=O)N(CC3CCCO3)C2=O)cc1 (centres undefined),-32%,-18%,?,-3%,/,/
O=C1NC(=O)C(=Cc2cccs2)C(=O)N1,-13%,/,2.7µM*,?,14µM*,32µM*
C=CCC1C(=O)NC(=S)NC1=O,?,-25%,30µM*,89µM*,0.56µM*,1.8µM*
CC(C)N(C)CC1CCN(C(=O)c2cn(Cc3ccccc3)c3ccccc23)CC1,14%,/,/,/,/,/
C[N+](C)(Cc1ccccc1)CC(Br)CBr (centres undefined),-46%,/,/,/,/,/
COc1ccc(N2C(=O)/C(=C/c3ccc(C)o3)C(=O)NC2=S)c(OC)c1,?,-27%,11µM*,7%,1.4µM*,13µM*
O=C(CCn1cccn1)N1C[C@H](c2cccc(F)c2F)[C@@H]2[C@H]1C1CCN2CC1,-31%,/,/,/,/,/
CNS(=O)(=O)c1ccc(-c2ccc(C=C3C(=O)NC(=O)NC3=O)o2)cc1,?,-5%,2.1µM*,45µM*,2.8µM*,10µM*
COc1cc2c(cc1Oc1ccccc1)NC(=O)C21CCN(Cc2nccn2C)CC1,15%[176 µM],/,/,/,/,/
Cc1cc(C)n2nc(SC(C)C(=O)N3CCC4(CC3)OCCO4)nc2n1 (centres undefined),12%,-2%,-1%,-8%,6%,-2%
Cn1cccc1/C=C1/C(=O)NC(=S)N(Cc2ccc(F)cc2)C1=O,10µM*,-17%,0.67µM*,?,3.5µM*,?
COc1ccc([C@H]2C[C@@H](O)[C@@H](O)[C@@H]2NCC2CCCC2)cc1,1%[176 µM],/,/,/,/,/
CCn1cc(C(=O)OC(C)C(=O)NC(=O)NC(C)(C)C)c2ccccc21 (centres undefined),3%,/,/,/,/,/
